Screens from PubChem.
IL1B secr inh: inflammasome signaling inhibition, IL-1 beta readout. AID 743279. hit rate 4.7% among 360,000. activity change, % at 57.5 µM. THP-1 LPS/ATP IL-1B secretion, AlphaLISA, 16 h; hits give low values; in the data active = activity change below about -50%; inconclusive = mostly about -30% to -49%
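THP-1 cells pretreated 1 hr with compounds (up to 57.5 uM final), then stimulated with LPS (250 ng/mL final) plus ATP (1.25 mM final); secreted IL-1B measured by AlphaLISA after 16 hr, decreased signal indicating inhibition.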
Six1-Eya2 blk: Six1/Eya2 interaction inhibition; Q15475+O00167; AlphaScreen GST-Six1/His-Eya2 binding, biochemical; hits give low values; activity change, % (concentration not given with the values); hit rate 0.56% among 360,000; in the data active = activity change below about -65%; inconclusive = mostly about -30% to -63%
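AlphaScreen luminescence read after one hour at 37 °C in darkness. Pin-transferred compounds met GST-Six1 and His-Eya2 protein (5X stock 250 nM/500 nM) plus glutathione donor and Ni-chelate acceptor beads (5X, 50 ug/mL).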
TDP1 block: inhibitors of human tyrosyl-DNA phosphodiesterase TDP1 | Q9NUW8 | recombinant TDP1, AlphaScreen DNA substrate cleavage | Potency, µM (top dose mostly 130 µM), without a hit: top-dose activity change, negative = inhibition, usual class: inhibitors | hit rate 0.28% among 350,000 | AID 485290; note: potency is the fitted concentration of half-maximal effect; nearly all actives have a fitted effect of over 40% in size
Target sequence (Q9NUW8 whole entry, looked up): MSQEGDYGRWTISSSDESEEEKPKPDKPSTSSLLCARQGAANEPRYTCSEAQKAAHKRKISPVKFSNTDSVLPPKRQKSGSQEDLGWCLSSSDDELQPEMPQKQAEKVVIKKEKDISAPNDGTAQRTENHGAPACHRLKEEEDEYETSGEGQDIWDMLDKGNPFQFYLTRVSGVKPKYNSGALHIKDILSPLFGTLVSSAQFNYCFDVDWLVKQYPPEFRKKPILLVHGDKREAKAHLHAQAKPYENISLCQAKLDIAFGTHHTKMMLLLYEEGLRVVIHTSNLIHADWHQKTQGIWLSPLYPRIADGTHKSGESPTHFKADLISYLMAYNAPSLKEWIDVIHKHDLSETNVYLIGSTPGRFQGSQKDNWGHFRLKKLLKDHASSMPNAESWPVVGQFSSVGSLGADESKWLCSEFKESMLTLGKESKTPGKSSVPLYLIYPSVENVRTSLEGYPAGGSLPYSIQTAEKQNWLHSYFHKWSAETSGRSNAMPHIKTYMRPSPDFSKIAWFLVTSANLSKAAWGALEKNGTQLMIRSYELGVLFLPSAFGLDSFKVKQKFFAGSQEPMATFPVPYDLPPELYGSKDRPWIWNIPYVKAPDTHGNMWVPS
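Enzyme-compound mixtures sat 15 min at room temperature, followed by a 5 min reaction with 15 nM final substrate and 10 min with AlphaScreen beads. Recombinant human Tdp1 was used at 1 nM final.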
DT40 TDP1 CPT: DT40-hTDP1 cell growth loss with CPT; hit rate 12% among 420,000; Potency, µM (titrated, usually from 46.2 µM), for the others: top-dose activity change, negative = growth inhibition, actives largely listed as inhibitors; AID 686979; chicken DT40 Tdp1-/-;hTDP1 cells + 20 nM CPT, ATP luminescence, 48 h; note: potency is the fitted concentration of half-maximal effect; nearly all actives have a fitted effect of over 55% in size
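Chicken DT40 Tdp1-/- cells stably complemented with human TDP1 were seeded at 400 cells/well in medium containing 20 nM camptothecin, exposed to pin-transferred compounds, and grown at 37 °C for at least 48 hr. Viability was read as ATP luminescence.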
CtBP-E1A blk: blocks the CtBP interaction with E1A | AlphaScreen GST-E1A/His-CtBP binding, 1536-well; hits give low values | activity change, % (concentration not given with the values) | hit rate 0.49% among 340,000; in the data active = activity change below about -65%; inconclusive = mostly about -30% to -63%
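Protein mix (5X: 125 nM each GST-E1A, His-CtBP) was incubated with pinned compound 2 h at 37 deg C in dark, in 50 mM Tris pH 8.0 buffer with 300 mM NaCl. Glutathione donor and nickel acceptor beads followed; AlphaScreen signal read after 1 h.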
TDP1 cell noCPT: qHTS for Inhibitors of human tyrosyl-DNA phosphodiesterase 1 (TDP1): qHTS in cells in absence of CPT. hit rate 15% among 420,000. Potency, µM (titrated, usually from 46.2 µM), without a hit: top-dose activity change, negative = growth inhibition, hits mostly inhibitors. DT40 Tdp1-/- hTDP1 cells, no CPT, ATP luminescence, 48 h; note: potency is the fitted concentration of half-maximal effect; nearly all actives have a fitted effect of over 55% in size
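Stably hTDP1-transfected Tdp1-null chicken DT40 cells were treated with library compounds minus camptothecin and grown for at least 48 hr at 37 °C, after which cellular ATP was quantified by luminescence.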
The depositor's hits bear a star; ? = inconclusive; nt = no result shown; [ ] = dose if it differs, or a comment. The list is not random: actives were taken first. Their share in the collection is about 18%. Unless noted, calls come from the whole dose curve; as a rule, active = well fitted curve in the direction sought with a large enough effect; inconclusive = small, poorly fitted or top-dose-only effect, or another doubt; inactive = no such curve, though single readings can be large; an effect the other way counts as inactive or inconclusive. % is set by controls: 0 for no effect and ±100 for the full control effect.

SMILES	IL1B secr inh	Six1-Eya2 blk	TDP1 block	DT40 TDP1 CPT	CtBP-E1A blk	TDP1 cell noCPT
O=C(c1ccco1)N1CCC2(CC1)CN(C(c1ccccc1)c1ccccc1)C2	nt	nt	nt	?	nt	15µM*
CC(=O)N1CCc2cc(NC(=O)C3(C)CCN3CCc3ccccc3)ccc21 (configuration not stated)	-6	-5	nt	21µM*	-7	21µM*
O=C(Nc1ccccc1Cl)c1cc(C2CCCN(C(=O)c3ccc4c(c3)CCO4)C2)on1 (configuration not stated)	33	-14	nt	13µM*	-15	15µM*
O=C(c1ccccc1Nc1ccc(SC(F)F)cc1)N1CCCCCC1	-16	-3	0%	?	12	?
CCn1nc(C)c2c(-c3ccccc3)cc(=O)n(C(C)C(=O)NCCC(C)C)c21 (configuration not stated)	nt	nt	3%	18µM*	nt	?
COc1ccc(CN(C)C(=O)CNC(=O)c2sc3ccccc3c2Cl)c(OC)c1OC	?	0	nt	?	-4	-24%
O=C(Nc1ccc(N2CCN(C(=O)c3ccccc3F)CC2)cc1)c1cncc(Br)c1	-58*	-5	6%	?	-7	18µM*
CSCCC(NC(=O)c1ccccc1Cl)C(=O)N1CCN(C(C)=O)CC1 (configuration not stated)	2	0	0%	-9%	-3	0%
O=C(CSc1nc2ccc(Nc3nc(N4CCOCC4)nc(N4CCOCC4)n3)cc2s1)Nc1ccccc1F	40	4	-4%	6.5µM*	0	5.8µM*
CC(/C=N/NC(=O)c1cc(C(C)(C)C)[nH]n1)=C\c1ccccc1	-22	-15	5%	?	-2	23µM*
CC(C)=CCn1c2ccc(NC(=O)Nc3cccnc3)cc2c(=O)n1C	17	-4	nt	-30%	2	?
COc1ccc2nc(C)cc(Nc3ccc(Cl)c(Cl)c3)c2c1	nt	nt	3%[12.3 µM]	2.1µM*	nt	1.8µM*
CCC(C)[C@H](NC(=O)C1CCN(C(=O)[C@H](Cc2ccccc2)NC(=O)OC(C)(C)C)CC1)C(=O)O (some centres not stated)	-2	-2	nt	5%	nt	3%
CCOc1ccc2cc(S(=O)(=O)N3CCN(C)CC3)ccc2c1	-4	0	0%[56.1 µM]	?	7	23µM*
CCCc1nn2c(=O)cc(COC(=O)c3cccc(NC(=O)c4cccs4)c3)nc2s1	nt	nt	1%	?	nt	?
CCN(Cc1ccccc1)c1ccc(/C=N/NC(=O)c2cccc(S(=O)(=O)N3CCOCC3)c2)cc1	5	2	5%	?	-6	13µM*
C=CCOc1nc2c(c(=O)n(C)c(=O)n2C)n1Cc1c(Cl)cccc1Cl	-23	2	0%	?	14	21µM*
Cc1c(C(=O)Nc2ccc(Br)cc2F)oc2ccc(S(=O)(=O)N3CCC4(CC3)OCCO4)cc12	nt	nt	0%	-16%	nt	?
O=C(COC(=O)c1ccc(-c2ccc([N+](=O)[O-])cc2)o1)NC(=O)NC1CCCCC1	16	-24	5%	?	-24	?
CC(C)(CSc1ncccn1)NS(=O)(=O)c1ccccc1	-2	1	0%	-3%	10	-10%
Cc1noc(C)c1COc1ccccc1C(=O)NCc1ccccc1Cl	23	6	nt	-13%	5	-6%
CCNC(=S)Nc1cccc(S(=O)(=O)Nc2ccccc2OC)c1	11	0	nt	?	-15	23µM*
Cn1cc(C(=O)NCc2ccccc2Cl)c(=O)c2cc(S(=O)(=O)N3CCCCCC3)ccc21	nt	nt	2%	?	nt	?
N#Cc1c(Nc2cccc(F)c2)sc(C(=O)c2ccc(Cl)cc2)c1N	nt	nt	2%	nt	nt	nt
